PostGolgi ctrl – growth inhibition of yeast control strain, primary screen, counter-screen for post-Golgi transport modulator project. efflux-deficient yeast background strain, growth absorbance A615, 16 h. inhibition, % at 10 µM. hit rate 5% among 98,000. AID 738, 2007
CYP2C9 inh – blockers of cytochrome P450 2C9 activity – biochemical, luminescence, ADME assay, primary screen. inhibition, % at 5 µM. CYP2C9 Supersomes, luciferin-H conversion. AID 777, 2007. hit rate 20% among 96,000;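 active = blocking of liver enzyme CYP2C9 beyond about 50% at 5 µM, limit read from the data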
CYP2C9 act – human CYP2C9 activators, primary screen, biochemical, luminescence; hit rate 1.4% among 96,000; recombinant CYP2C9, luciferin-H conversion; stronger effect = higher value; factor 1 = untreated enzyme, 0 = blocked; AID 1024, 2008; Cytochrome P450 2C9 (Homo sapiens), P11712; activation factor at 5 µM;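 active = activation factor of 2 or more for CYP2C9 at a 5 µM dose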
CYP2C19 activ – human CYP2C19 activators, primary screen, biochemical, luminescence; recombinant CYP2C19, luciferin-H EGE luminescence; stronger effect = higher value; 0 = fully inhibited enzyme, 1 = untreated enzyme; 96,000 tested, under 10 active; AID 1025, 2008; Cytochrome P450 2C19 (Homo sapiens), P33261; activation factor at 5 µM;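 active = activation factor of at least 2 at 5 µM in the primary screen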
Target sequence (P33261 whole entry, looked up): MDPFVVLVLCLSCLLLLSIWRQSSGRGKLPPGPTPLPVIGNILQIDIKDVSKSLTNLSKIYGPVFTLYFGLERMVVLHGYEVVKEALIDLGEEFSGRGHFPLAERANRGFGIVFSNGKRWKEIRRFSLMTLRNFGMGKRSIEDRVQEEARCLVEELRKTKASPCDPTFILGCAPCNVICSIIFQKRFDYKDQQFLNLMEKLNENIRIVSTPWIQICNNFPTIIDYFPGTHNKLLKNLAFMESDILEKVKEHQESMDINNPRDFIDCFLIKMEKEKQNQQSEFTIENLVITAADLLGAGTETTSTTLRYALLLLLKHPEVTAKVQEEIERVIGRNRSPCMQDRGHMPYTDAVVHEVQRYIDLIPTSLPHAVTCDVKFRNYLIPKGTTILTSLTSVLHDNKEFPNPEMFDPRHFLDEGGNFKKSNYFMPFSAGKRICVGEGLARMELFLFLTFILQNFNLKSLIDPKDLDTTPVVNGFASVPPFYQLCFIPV
CYP2C19 inhib – blockers of cytochrome P450 2C19 activity – biochemical, luminescence, ADME assay, primary screen; AID 778, 2007; CYP2C19 Supersomes, luciferin-H EGE luminescence, 30 min; inhibition, % at 5 µM; P33261; hit rate 21% among 96,000;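 active = CYP2C19 inhibition above a set limit at 5 µM in the primary screen, cut at about 50% in these data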
PostGolgi yeast – phenotypic screen on post-Golgi transport, primary screen; post-Golgi transport phenotypic cell assay; inhibition, % at 10 µM; hit rate 0.9% among 98,000;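 also: yeast cells grown in 1536-well plates; yeast grown about 18 h at 30C before absorbance read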
Hits are given with their value; i = inactive; nt = no result shown. This is a sample that favours compounds with a hit; in the whole collection about 32% have one here. Rule as the data show it, unless noted: active = inhibition above about 30%; inactive = the rest.

SMILES	PostGolgi ctrl	CYP2C9 inh	CYP2C9 act	CYP2C19 activ	CYP2C19 inhib	PostGolgi yeast
Cn1c(SCC(=O)Nc2nc3c(s2)CCCC3)nnc1-c1ccccc1	i	i	i	i	i	i
COc1ccc(S(=O)(=O)c2ccc(OC)cc2)cc1	i	i	i	i	99.1	i
O=C(COC(=O)c1ccccc1NC(=O)c1ccco1)NC1CCCCC1	i	i	i	i	i	i
CS(=O)(=O)c1ccc(Cl)c(NC(=O)COC(=O)CNC(=O)c2ccc(Br)o2)c1	i	i	i	i	i	i
COc1ccc(-c2cc(C(=O)N3CCOCC3)c3cc(C)ccc3n2)cc1	i	59.2	i	i	i	i
COc1cc(OC)c(-c2nn3c(-c4ccco4)nnc3s2)cc1OC	34	73	i	i	i	i
C=CCn1c(SCC(=O)Nc2nnc(CC)s2)nnc1-c1cccnc1	i	i	i	i	i	i
COc1ccc(C2C(C#N)=C(N)Oc3n[nH]c(C)c32)cc1Cn1nnc2ccccc21 (configuration not stated)	i	67.9	i	i	i	i
CC(=O)Nc1ccc(-c2nnc(SCc3ccc(C)cc3)n2C)cc1	i	i	i	i	i	i
CCOC(=O)c1[nH]c(C)c(C(=O)c2ccc(C)cc2)c1C	i	i	i	i	63	i
Cc1cc(Br)ccc1OCc1nc(-c2cccnc2)no1	i	i	i	i	i	i
COC(=O)c1cccc(NC(=O)C(C)N2C(=O)c3ccccc3C2=O)c1 (configuration not stated)	i	98.5	i	i	i	i
O=P(CCCCCCCCCP(=O)(c1ccccc1)c1ccccc1)(c1ccccc1)c1ccccc1	i	99.1	i	i	80.1	i
CC(=O)Nc1nnc(SCC(=O)NCC2CCCO2)s1 (configuration not stated)	nt	i	i	i	i	nt
COc1ccc2cc(C(=O)c3ccccc3)c(=O)oc2c1	i	i	i	i	92	i
COc1cccc2c(=O)n(CC(=O)N3CCCc4ccccc43)ccc12	i	i	i	i	87	i
Nc1nc2n(n1)C(c1cccc(Br)c1)CC(c1ccc(F)cc1)N2 (configuration not stated)	i	nt	nt	nt	nt	i
CC(C)CC(c1nnnn1Cc1ccco1)N1CCN(c2cccc(Cl)c2)CC1 (configuration not stated)	40	i	i	i	i	i
COCc1nc2ccccc2n1Cc1ccc(Br)cc1	36.1	89.7	i	i	99.5	i
COc1ccc(NC(=O)C(=O)N2N=C(C(C)C)CC2(O)C(F)(F)F)cc1 (configuration not stated)	i	i	i	i	i	i
O=C(Nc1ccc(F)cc1F)c1cc2n(n1)C(C(F)(F)F)C1CCCCC1N2 (configuration not stated)	30.4	i	i	i	i	i
Cc1sc(NC(=O)c2ccco2)c(CN2CCN(c3ccc(F)cc3)CC2)c1C	i	i	i	i	55	i
O=C(CSc1ncnc2c1nnn2Cc1ccccc1F)N1CCN(c2ccccc2)CC1	i	nt	nt	nt	nt	i
COc1cc(NC(=O)c2cccs2)c(C(=O)OCC(=O)NCc2ccco2)cc1OC	i	82	i	i	i	i
CCCc1cc(=O)[nH]c(SCc2cc(C(=O)OC)c(C)o2)n1	i	86.9	i	i	77.3	i
SMILES	PostGolgi ctrl	CYP2C9 inh	CYP2C9 act	CYP2C19 activ	CYP2C19 inhib	PostGolgi yeast
COC(=O)NCC(c1cccnc1)N1CCN(c2ccccc2)CC1 (configuration not stated)	i	nt	nt	nt	nt	i
CC1(C)C(=O)Nc2ccccc2N1C(=O)CN1C(=O)c2ccccc2C1=O	i	i	i	i	i	i
Cc1ccc(Cl)cc1N1CCN(S(=O)(=O)c2ccc3c(c2)oc(=O)n3C)CC1	37	97	i	i	i	i
CCCS(=O)(=O)N1CCCC(C(=O)NCCCOCC)C1 (configuration not stated)	i	i	i	i	i	i
O=c1sc(N2CCN(c3ccccc3F)CC2)nc2ccsc12	i	i	i	i	i	i
Cc1ccccc1NS(=O)(=O)c1ccc(NC(=O)c2nc3ncccn3n2)cc1	i	i	i	i	i	i
CCOC(=O)CC(=O)CSc1nc(N)c(C#N)c(-c2ccc(F)cc2)c1C#N	i	52.9	i	i	62.2	i
O=C(Nc1ccccc1)OCc1cc(-c2ccccc2Cl)on1	33	i	i	i	i	i
COc1ccc(NC(=O)CCc2ccccc2)cc1NC(=O)c1ccco1	i	66	i	i	62	i
COc1ccc(CNC(=O)C2COc3ccccc3O2)c(OC)c1 (configuration not stated)	i	i	i	i	77.8	i
N#Cc1c(-c2ccco2)cc(-c2ccc(F)cc2)nc1N	i	i	i	i	i	i
Cc1cc(C)n(CC(=O)c2ccc(Br)cc2)c(=O)c1C#N	i	i	i	i	i	i
CCn1c(NC(=O)c2ccc(COc3ccc(C)cc3[N+](=O)[O-])o2)nc2ccccc21	i	i	i	i	i	i
Cc1sc(-c2ccncc2)nc1OC(=O)c1ccc(Cl)cc1	36	88	i	i	90	i
COc1ccc(S(=O)(=O)N2CCOCC2)cc1C(=O)Nc1cc(C)on1	i	i	i	i	i	i
Nc1nc2c(s1)C(=O)CC(c1ccccc1)C2 (configuration not stated)	i	i	i	i	i	i
CCOC(=O)c1cnc2c(OC)cccc2c1N1CCN(c2ccccc2OC)CC1	i	i	i	i	i	i
CC(=O)N1CCc2c(sc(NC(=O)c3ccc4c(c3)OCCO4)c2C#N)C1	i	i	i	i	i	i
Cc1cc(NC(=O)C2CC(c3cccc(Br)c3)=NO2)no1 (configuration not stated)	i	i	i	i	i	i
Cc1ccc(-c2csc(NC(=O)COC(=O)c3cccc(S(=O)(=O)N4CCOCC4)c3)n2)cc1	i	i	i	i	i	i
COc1ccc(OC(C)C(=O)Nc2cccc(OC)c2)cc1 (configuration not stated)	i	74.9	i	i	87.0	i
O=[N+]([O-])c1ccc2n[nH]nc2c1	i	i	i	i	i	i
Cc1ccc(NC(=O)C2CCCN(S(=O)(=O)c3cnc[nH]3)C2)cc1C (configuration not stated)	i	86	i	i	90	i
Cc1ccc(-c2cc(C(=O)Nc3cc(C)on3)c3ccccc3n2)c(C)c1	37	77	i	i	i	i
CCOC(=O)CCSc1nc(C)c2cc(C)ccc2n1	i	57.6	i	i	78.4	i
SMILES	PostGolgi ctrl	CYP2C9 inh	CYP2C9 act	CYP2C19 activ	CYP2C19 inhib	PostGolgi yeast
O=C(NCCN=C1NS(=O)(=O)c2ccccc21)c1ccncc1	i	51	i	i	i	i
O=C(CCCCCn1c(=S)[nH]c2cc3c(cc2c1=O)OCO3)N1CCN(C2CCCCC2)CC1	i	81	i	i	i	i
Cc1cc(N2CCN(c3ccccn3)CC2)n2c(nc3ccccc32)c1C#N	i	i	i	i	i	i
CC(C)c1nc(-c2c(N)n(C)c(=O)n(C)c2=O)sc1C(=O)C(C)(C)C	i	i	i	i	76	i
Cc1cc(S(=O)(=O)N(Cc2ccccn2)Cc2ccco2)ccc1-n1cnnn1	i	54	i	i	75	i
CC1=NN(C(N)=S)C(=O)C1N=Nc1ccc(C)cc1C (configuration not stated)	i	i	i	i	i	i
Cc1cc(C)c(NC(=O)CSc2nnc(-c3ccncc3)n2Cc2ccco2)c(Cl)c1	i	92	i	i	79	i
Oc1c(C(c2ccc(F)cc2)N2CCc3ccccc3C2)sc2ncnn12 (configuration not stated)	i	nt	nt	nt	nt	i
CCCCCCCCCn1cc(C(C)=O)c(=O)[nH]c1=O	i	i	i	i	i	i

Screens from PubChem.
